Screens deposited in PubChem BioAssay by National Center for Advancing Translational Sciences (NCATS).
AmpC det inh: AmpC beta-lactamase inhibition, detergent assay; P00811; purified AmpC, nitrocefin hydrolysis with detergent; Potency, µM (doses to about 28.7 µM), for the others: at the top dose activity change, negative = inhibition; 71,000 tested, 0.09% active; active means well fitted curve in the direction sought with a large enough effect; inconclusive means small, poorly fitted or top-dose-only effect; further: on the % scale 0 is the no-effect control and ±100 the full control effect
Target sequence (P00811 whole entry, looked up): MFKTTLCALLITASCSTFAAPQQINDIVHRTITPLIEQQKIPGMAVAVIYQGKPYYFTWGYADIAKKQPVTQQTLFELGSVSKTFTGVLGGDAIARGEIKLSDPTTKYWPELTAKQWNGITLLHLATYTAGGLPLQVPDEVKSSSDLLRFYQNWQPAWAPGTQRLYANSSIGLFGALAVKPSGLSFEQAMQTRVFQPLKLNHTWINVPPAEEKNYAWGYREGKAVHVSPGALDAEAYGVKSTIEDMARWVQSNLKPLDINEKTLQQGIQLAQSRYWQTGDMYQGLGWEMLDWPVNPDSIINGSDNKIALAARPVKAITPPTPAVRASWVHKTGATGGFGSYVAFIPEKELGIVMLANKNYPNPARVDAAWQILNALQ
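E. coli AmpC (5.3 nM) in 20 mM phosphate pH 7.0 with 0.01% Triton X-100, preincubated 15 min RT with compound; nitrocefin (2 uL of 800 uM stock) hydrolysis followed by 480 nm absorbance every 20 s over 4 min.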
Anthrax LT inh: blocks cellular internalization of anthrax lethal toxin | Cells, anthrax lethal toxin internalization, FRET ratio (460/530) | Potency, µM (series often up to 40 µM), for inactives: top-dose activity change, negative = inhibition, most hits filed as inhibitors | 70,000 tested, 0.67% active; further: on the % scale 0 is the no-effect control and ±100 the full control effect; nearly all actives have a fitted effect of over 50% in size
Prx2 Sm inh: Schistosoma mansoni Prx2 inhibition; S. mansoni Prx2 activity coupled to TGR/GSH (TGR is thioredoxin glutathione reductase), NADPH fluorescence loss, qHTS; Potency, µM; 65,000 tested, 0.07% active
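Prx2 activity was followed as the loss of NADPH fluorescence (ex 365/em 450 nm), read every 30 sec for 8 min after H2O2 start. The enzyme mix (50 nM Prx2, 25 nM TGR, GSH, NADPH; pH 7.4 phosphate buffer) was incubated with compound for 15 min at room temperature first.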
AmpC inh no det: inhibitors of E. coli AmpC beta-lactamase without detergent | AID 585 | Potency, µM (series often up to 28.7 µM), for inactives: at the top dose activity change, negative = inhibition | 71,000 tested, 1.8% active | P00811 | AmpC nitrocefin hydrolysis, absorbance 480 nm, no detergent; further: % of control where 0% means no effect
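Enzyme, pH 7.0 phosphate. Compound titrations were pre-incubated with AmpC for 15 min at room temperature before nitrocefin (stock 800 uM) addition; product formation was recorded at 480 nm every 20 s for 4 min.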
The depositor's hits bear a star; u = inconclusive; x = not tested or not shown; [ ] = another dose, or the depositor's remark. Shown are actives, neighbours in structure and some others; about 2.6% of the full set was active somewhere. Unless noted, the call rests on the fitted dose curve. Potency means the concentration at half of the fitted maximal effect.

SMILES	AmpC det inh	Anthrax LT inh	Prx2 Sm inh	AmpC inh no det
Cn1c(C(=O)NCCCN2CCCCCC2)cc2c(=O)n(C)c3ccccc3c21	14%	4µM*	x	130%
Cc1ccccc1-c1nc(Nc2ccncc2)c2ccccc2n1	6%	-3%	>57	-8%
CC(C)c1ccccc1S(=O)(=O)c1cc(N)c2ncccc2c1[N+](=O)[O-]	x	5%	x	x
CC[C@]1(c2ccccc2)NC(=O)N(C)C1=O	-2%[12.8 µM]	1%[3.58 µM]	>57	-4%[12.8 µM]
O=C(/C=C\c1ccc(O)c(O)c1)O[C@H]1C[C@@](O)(C(=O)O)C[C@H](O)[C@@H]1O	-2%	u	>57	4%
COc1ccccc1C(=O)N(Cc1nc(-c2ccc(Cl)cc2)no1)C(C)C	14%	13µM*	>57	92%
CC1=C(C(=O)OC(C)C)C(c2cccc(F)c2)n2ncnc2N1 (stereo not given)	14%	u	>57	4µM*[single pt active]
CCOC(=O)C1CCCN(c2c(NCCCN3CCCC(C)C3)c(=O)c2=O)C1 (stereo not given)	14%	-21%	>57	4µM*[single pt active]
CCCC[C@@H]1C[C@H]1C(NC(=O)c1ccco1)c1ccc(Cl)cc1 (stereo not given in full)	-4%	u	>57	10µM*[single pt active]
Cc1cnc(CNc2cc(-c3cccc(NS(C)(=O)=O)c3)ncn2)cn1	8%	-2%	>57	11%
O=C(c1ccncc1)N1CCC2(CCCN(Cc3ccncc3)C2)CC1	0%	16%	>57	13%
CCCCOc1ccc(-c2c(C#N)c(N)nc(SCC(N)=O)c2C#N)cc1	6%	u	>57	20µM*[single pt active]
Nc1nc(N)nc(CCCCc2nc(N)nc(N)n2)n1	-2%[5.75 µM]	12%[8 µM]	>57	4%[5.75 µM]
O=S(=O)(c1ccccc1)N1CCC2(CCN(Cc3nccs3)CC2)CC1	0%	5%	>57	13%
C[C@@H](NCc1cc(Br)cc2[nH]c(=O)c(=O)[nH]c12)P(=O)(O)O	-1%	3%	>57	1%
COc1cccc(-c2ccc3ncnc(N4CCOCC4)c3c2)c1	10µM*	-30%	>57	u
CN(C)c1ccnc(SCc2ccccc2Cl)c1C#N	-3%	7.9µM*	>57	-2%
CCC(Sc1nccn1C)C(=O)Nc1nnc(C)s1 (stereo not given)	8%	-10%	>57	4µM*[single pt active]
CCc1nc2ccccc2c(C(=O)OCC(=O)Nc2ccc(S(=O)(=O)N3CCOCC3)cc2)c1C	-3%	13µM*	>57	52%
CCOc1ccc(OCC)c(NC(=O)C2COc3ccccc3O2)c1 (stereo not given)	0%	3%	>57	4%
CCN(CC)CCNC(=O)c1ccc(CS(=O)(=O)c2ccc(Br)cc2)o1	9%	-26%	>57	3.2µM*[single pt active]
O=C(CCc1ccc(S(=O)(=O)N2CCCCC2)cc1)c1nnc(-c2ccccc2)o1	-6%	-22%	>57	20µM*[single pt active]
N#Cc1ccccc1Cn1c(=O)n(Cc2ccc(C(=O)NCc3ccco3)cc2)c(=O)c2sccc21	9%	12%	x	4µM*[single pt active]
CCOC(=O)N1CCN(c2nc(SC)nc3sc4c(c23)CC(C)(C)OC4)CC1	u	u	>57	u
O=C(C1CCN(S(=O)(=O)c2cccc3cccnc23)CC1)N1CCCC1	4%	21%	>57	-2%
SMILES	AmpC det inh	Anthrax LT inh	Prx2 Sm inh	AmpC inh no det
O=C(Cc1ccccc1)Nc1nc(-c2cccs2)cs1	-2%	u	>57	u
COc1ccccc1N1CCN(C(=O)c2sc3nc(-c4ccc(F)cc4)cn3c2C)CC1	13%	16µM*	>57	126%
CC(=O)NCCNc1ncncc1-c1ccccc1C	6%	-11%	>57	14%
CC1(C(=O)NCc2cccnc2)CCC(=O)N1Cc1cccs1 (stereo not given)	14%	0%	>57	4µM*[single pt active]
CCCOc1ccc(Cc2nn3c(=O)/c(=C/c4ccco4)sc3nc2=O)cc1	-2%	-1%	>57	10µM*[single pt active]
CC(C)(C)OC(=O)NCCc1nnc(S(=O)(=O)Cc2ccc(Cl)cc2Cl)o1	0.016µM*	u	>57	0.04µM*
O=C(NC1CCCCC1)N1CCC(n2c(=O)[nH]c3ccccc32)CC1	18%	-14%	>57	3.2µM*[single pt active]
Cn1c(=O)c2cc(S(=O)(=O)N3CCOCC3)ccc2n(C)c1=O	-2%	2%	>57	-4%
COc1ncc2nc(CCc3ccccc3)c(=O)n(CCC#N)c2n1	-2%	-1%	>57	28%
C[C@H](NC(=O)[C@@H]1C[C@H]1[C@@H](NC(=O)OCc1ccccc1)c1ccccc1)c1ccccc1	12%	3%	x	u
O=c1c2c([nH]c3ccc(Br)cc13)CCCC2	-3%	3%	>57	-16%
C=Cc1ccccc1	14%	-7%	x	-6%
Cn1nc(-c2ccc(Cl)cc2)c2cc(C(=O)N3CCN(C(=O)c4ccco4)CC3)sc21	13%	-10%	x	4µM*[single pt active]
Fc1ccc(C(OCCN2CCN(CCCc3ccccc3)CC2)c2ccc(F)cc2)cc1	-6%	u	>57	13%
C=C(C)c1cccc(C(C)(C)NC(=O)N2CCN(c3ccccn3)CC2)c1	14%	-22%	>57	4µM*[single pt active]
COCCn1cc(C(=O)NCc2cccs2)c2c3ccccc3n(C)c2c1=O	9%	10%	>57	81%
O=C(NCc1ccco1)c1cc2c(s1)CSC2	12%	-13%	x	-25%
CCCOC(=O)C1C2C=CC3(CN(c4ccc(Cl)c(F)c4)C(=O)C13)O2 (stereo not given)	13%	-15%	>57	u
Brc1ccc(Oc2cc(Br)c(Br)cc2Br)c(Br)c1	8%	0.79µM*	x	-8%
CCCn1c(-c2ccc(F)cc2)nc2c(NCCN(C(C)C)C(C)C)nc(C)nc21	15%	-4%	x	33%
CCOC(=O)C1=C(N)Oc2ccc(Br)cc2[C@@H]1[C@@H](C#N)C(=O)OCC	0%	u	39*	0%
CC1(C)Oc2cc3c(cc2O1)OC(C)(C)O3	x	-12%[8 µM]	x	x
COc1ccc(-c2nc3cnc(Oc4cccc(Cl)c4)nc3n(C[C@H]3CCCO3)c2=O)cc1	0%	2%	>57	-6%
COc1ccc(C(=O)N2CCC3(CC2)CCN(c2ccncc2)CC3)cc1	2%	-17%	>57	10%
O=C(NCc1ccc2c(c1)OCO2)c1cc2c(s1)CSC2	5%	-3%	>57	13µM*[single pt active]
Oc1ccc(CN2CCN(Cc3ccccc3)CC2)c2cccnc12	2%	u	>57	8%
CCN1CCN(c2cc(C)c3cc(NC(=O)c4cncc(Br)c4)ccc3n2)CC1	-4%	25µM*	>57	112%
